About 83,000 compounds went through this panel and 20% of them were active in at least one assay; those are over-represented in the sample as a whole.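 The test compound was applied at a single concentration to cells in 96-well plates for 48 hours, and percent growth was recorded.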 The source made the active and inactive calls. The calls were made as follows: active = growth percent below 10; inactive = the rest.
How the values were obtained:
Assay in all cases: NCI-60 one-dose screen, 48 h (100 = growth as untreated, 0 = no growth, -100 = all killed)
Details in all cases: 10 µM unless noted
[1] = system: HCT-15 colon
[2] = system: HT29 colon
[3] = system: SNB-75 CNS
[4] = system: SNB-19 CNS
[5] = system: U251 CNS
[6] = system: PC-3 prostate
[7] = system: SK-MEL-5 melanoma
[8] = system: UACC-62 melanoma
[9] = system: LOX IMVI melanoma
[10] = system: SK-MEL-28 melanoma
[11] = system: SK-MEL-2 melanoma
[12] = system: EKVX NSCLC
[13] = system: SN12C renal
[14] = system: UO-31 renal
[15] = system: TK-10 renal
[16] = system: ACHN renal
[17] = system: CAKI-1 renal
[18] = system: A498 renal
[19] = system: CCRF-CEM leukemia
[20] = system: MOLT-4 leukemia

Measured: growth

CCOC(=O)C1C(=O)NC(C(=O)OCC)(C(=O)OCC)C1CC (configuration not stated)
inactive: [1] 92.8% | [2] 111% | [3] 107% | [4] 105% | [5] 105% | [6] 92.9% | [7] 101% | [8] 98.1% | [9] 95.6% | [10] 123% | [11] 110% | [12] 117% | [13] 100% | [14] 89.5% | [15] 115% | [16] 104% | [17] 99.9% | [18] 104% | [19] 109% | [20] 113%

CCSc1ncc(Br)c(Sc2nc(N)nc3nc[nH]c23)n1
inactive: [1] 68.5% | [2] 62.3% | [3] 60.2% | [4] 121% | [5] 89.5% | [6] 80.1% | [7] 74.6% | [8] 19.3% | [9] 19.5% | [10] 152% | [11] 73.1% | [12] 36.7% | [13] 80.9% | [14] 70% | [15] 72.7% | [16] 77.6% | [17] 57.7% | [18] 95.9%
active: [20] 3.06%

CCCCc1ccc(C(N)=O)nc1
inactive: [1] 94.1% | [2] 109% | [3] 79.2% | [4] 102% | [5] 100% | [6] 98.7% | [7] 101% | [8] 93.1% | [9] 89% | [11] 96% | [12] 100% | [13] 98.7% | [14] 88.7% | [15] 103% | [16] 98.8% | [17] 102% | [19] 92% | [20] 101%
active: [10] -97.1% | [18] -4.32%

NS(=O)(=O)c1ccc(-n2ncc3c(SCc4ccccc4)ncnc32)cc1
inactive: [1] 93.7% | [2] 94.1% | [3] 102% | [4] 93.9% | [5] 98.3% | [6] 90.9% | [7] 79.5% | [8] 92.8% | [9] 92.8% | [10] 107% | [11] 99.8% | [12] 107% | [13] 98.8% | [14] 98.5% | [15] 89.4% | [16] 98% | [17] 26.3% | [18] 111% | [20] 50.3%

Cn1c(=O)c2[nH]c(=S)n(Cc3ccccc3)c2n(C)c1=O
inactive: [1] 102% | [2] 111% | [3] 84.9% | [4] 99.1% | [5] 110% | [6] 98.2% | [7] 102% | [8] 91.8% | [9] 88.1% | [10] 122% | [11] 104% | [12] 125% | [13] 99% | [14] 91.4% | [15] 104% | [16] 96.1% | [17] 111% | [18] 92.8% | [20] 81.9%

CC(=O)Nc1cc2c3c(cccc3c1)-c1ccccc1-2
inactive: [1] 79.4% | [2] 108% | [3] 60.1% | [4] 91.2% | [5] 75.3% | [6] 57.9% | [7] 102% | [8] 89% | [9] 75.9% | [10] 103% | [11] 83.5% | [12] 55.1% | [13] 31.6% | [14] 19.2% | [15] 96.3% | [16] 91.5% | [17] 33.5% | [18] 58.7% | [19] 21.4% | [20] 45.8%

COc1ccc(CNC(=O)c2c(C)n([O-])c3cc(F)c(F)cc3[n+]2=O)cc1
active: [14] -32.4%
inactive: [1] 36.8% | [2] 93% | [3] 93% | [4] 93.9% | [5] 94.9% | [6] 94% | [7] 97.5% | [8] 87.7% | [9] 57.1% | [10] 93.7% | [11] 88.1% | [12] 89.2% | [13] 95.2% | [15] 102% | [16] 98.7% | [17] 152% | [18] 95.1% | [19] 90.8% | [20] 97%
